Laboratory results: PubChem BioAssay (NCI)
About 79,000 compounds went through this panel and 15% of them were active in at least one assay; those are over-represented in the sample as a whole. Activity calls are given as the source filed them. Rule as the data show it: active = growth inhibition above about 70%; inactive = the rest.

How the values were obtained:
[1] = NCI Yeast Anticancer Drug Screen. Data for the rad50 strain (AID 155);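 also: 0% = growth of vehicle-only cultures of the same strain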; conditions: S. cerevisiae rad50 strain growth inhibition, hits give high values
Procedure, shortened: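 Readout: growth inhibition relative to vehicle-treated cultures. Compound exposure was carried out in a genetically defined yeast strain deficient in DNA damage repair.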

[2] = NCI Yeast Anticancer Drug Screen. Data for the mec2-1 strain (AID 157); conditions: S. cerevisiae mec2-1 strain, hits give high values
Procedure, shortened: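 Compounds were applied to mec2-1 yeast cells. Their growth was then compared with that of vehicle-treated cultures to give growth inhibition.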

[3] = NCI Yeast Anticancer Drug Screen. Data for the sgs1 mgt1 strain (AID 161);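 also: 0% = growth of cultures given vehicle only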; conditions: S. cerevisiae sgs1 mgt1 strain, hits give high values
Procedure, shortened: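 This yeast growth screen uses a strain with defined DNA-repair lesions; compound-treated growth is compared with vehicle-treated growth.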

[4] = NCI Yeast Anticancer Drug Screen. Data for the cln2 rad14 strain (AID 165);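 also: 0% = growth equal to vehicle treated cultures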; conditions: S. cerevisiae cln2 rad14 strain, hits give high values
Procedure, shortened: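 Strain: cln2 rad14 yeast, altered in cell cycle control and DNA damage repair. Read-out: growth inhibition vs vehicle.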

[5] = NCI Yeast Anticancer Drug Screen. Data for the bub3 strain (AID 167); conditions: S. cerevisiae bub3 mutant strain, hits give high values
Procedure, shortened: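 Readout: yeast growth inhibition, expressed relative to vehicle-only wells. The test organism is a mutant strain from a panel with lesions in DNA repair or checkpoint genes.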

[6] = NCI Yeast Anticancer Drug Screen. Data for the mlh1 rad18 strain (AID 175); conditions: S. cerevisiae mlh1 rad18 strain growth inhibition, hits give high values
Procedure, shortened: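 A repair-deficient yeast strain is exposed to test compound, and growth is scored relative to vehicle-treated controls.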

[7] = at 5.0 µM (retest, dose inferred, filed as 0.5)
[8] = at 50.0 µM (retest, dose inferred, filed as 5.0)

Measured: growth inhibition

CCOc1c(Br)cc(/C=C/[N+](=O)[O-])cc1OC
active: [1]; [8] 98% | [2]; [8] 98% | [2]; at 50.0 µM 75.5% | [3]; [8] 98% | [3]; at 50.0 µM 84% | [4]; [8] 92% | [4]; at 50.0 µM 77% | [5]; [8] 99% | [5]; at 50.0 µM 79% | [6]; [8] 98% | [6]; at 50.0 µM 90.5%
inactive: [1]; [7] 44% | [1]; at 50.0 µM 69.8% | [2]; [7] 61% | [3]; [7] 32% | [4]; [7] 45% | [5]; [7] 61% | [6]; [7] 58%

CC(Cc1ccccc1)N(C)Cc1ccc(-c2ccc(Cl)cc2)o1 (stereo not given)
active: [1]; [8] 100% | [1]; at 50.0 µM 99% | [2]; [8] 100% | [2]; at 50.0 µM 99.7% | [3]; [8] 100% | [4]; [8] 100% | [4]; at 50.0 µM 99.3% | [5]; [8] 100% | [5]; at 50.0 µM 99.2% | [6]; [8] 100% | [6]; at 50.0 µM 99.5%
inactive: [1]; [7] 56% | [2]; [7] 11% | [3]; [7] 49% | [3]; at 50.0 µM 33.9% | [4]; [7] 38% | [5]; [7] 42% | [6]; [7] 41%

N#CC(Nc1c(N)nc(-c2ccccc2)nc1N)c1ccc(N(CCCl)CCCl)cc1 (stereo not given)
active: [6]; [8] 90%
inactive: [1]; [7] 4% | [1]; [8] 45% | [1]; at 50.0 µM 57.5% | [2]; [7] -18% | [2]; [8] 26% | [2]; at 50.0 µM 66% | [3]; [7] 2% | [3]; [8] 43% | [3]; at 50.0 µM 59.8% | [4]; [7] -10% | [4]; [8] 9% | [4]; at 50.0 µM 53.1% | [5]; [7] -4% | [5]; [8] -4% | [5]; at 50.0 µM 0.75% | [6]; [7] 27% | [6]; at 50.0 µM 55.6%

[Cl][Hg].c1ccc([As]c2ccc(-c3ccccc3)cc2)cc1 (stereo not given)
active: [1]; [7] 99% | [1]; [8] 90% | [1]; at 50.0 µM 99% | [2]; [7] 99% | [2]; [8] 92% | [2]; at 50.0 µM 99.4% | [3]; [7] 100% | [3]; [8] 93% | [3]; at 50.0 µM 99.2% | [4]; [7] 99% | [4]; [8] 91% | [4]; at 50.0 µM 99% | [5]; [7] 99% | [5]; [8] 92% | [5]; at 50.0 µM 98.5% | [6]; [7] 100% | [6]; [8] 92% | [6]; at 50.0 µM 99%

O=CNc1ccccc1.[Hg]
active: [1]; [7] 98% | [1]; [8] 98% | [1]; at 50.0 µM 99.7% | [2]; [7] 99% | [2]; [8] 99% | [2]; at 50.0 µM 99.6% | [3]; [7] 99% | [3]; [8] 98% | [3]; at 50.0 µM 99.4% | [4]; [7] 99% | [4]; [8] 98% | [4]; at 50.0 µM 99.3% | [5]; [7] 99% | [5]; [8] 98% | [5]; at 50.0 µM 99.5% | [6]; [7] 98% | [6]; [8] 98% | [6]; at 50.0 µM 99.4%

COc1c(O)c2c(c3cc(C(=O)N4CCc5c4c(O)c(OC)c4[nH]c(C(=O)N6CC7CC78C6=CC(=O)c6[nH]cc(C)c68)cc54)[nH]c13)CCN2C(N)=O (stereo not given)
active: [1]; [7] 97% | [1]; [8] 97% | [1]; at 50.0 µM 89.8% | [2]; [7] 98% | [2]; [8] 98% | [2]; at 50.0 µM 93% | [3]; [7] 96% | [3]; [8] 96% | [3]; at 50.0 µM 90.5% | [4]; [7] 95% | [4]; [8] 95% | [4]; at 50.0 µM 89% | [5]; [7] 94% | [5]; [8] 96% | [5]; at 50.0 µM 91% | [6]; [7] 98% | [6]; [8] 97% | [6]; at 50.0 µM 89.5%

N#C[S-].[Nd+3].c1cnc2c(c1)ccc1cccnc12.c1cnc2c(c1)ccc1cccnc12.c1cnc2c(c1)ccc1cccnc12
active: [1]; [7] 91% | [1]; [8] 99% | [1]; at 50.0 µM 93% | [2]; [7] 98% | [2]; [8] 100% | [2]; at 50.0 µM 94.8% | [3]; [7] 98% | [3]; [8] 99% | [3]; at 50.0 µM 94.2% | [4]; [7] 93% | [4]; [8] 98% | [4]; at 50.0 µM 93.7% | [5]; [7] 98% | [5]; [8] 99% | [5]; at 50.0 µM 93.2% | [6]; [7] 98% | [6]; [8] 99% | [6]; at 50.0 µM 92.8%

Nc1c(Cl)cccc1C(=O)O
inactive: [1]; [7] 3% | [1]; [8] 4% | [1]; at 50.0 µM 54% | [2]; [7] -2% | [2]; [8] 0% | [2]; at 50.0 µM 26.8% | [3]; [7] 1% | [3]; [8] 6% | [3]; at 50.0 µM 45.7% | [4]; [7] -4% | [4]; [8] -7% | [4]; at 50.0 µM 13.4% | [5]; [7] 3% | [5]; [8] 1% | [5]; at 50.0 µM 23.9% | [6]; [7] 2% | [6]; [8] 5% | [6]; at 50.0 µM 34.9%

O=[N+]([O-])[O-].O=[N+]([O-])[O-].[Au].[Au].c1ccc([P-]c2ccccc2)cc1.c1ccc([P-]c2ccccc2)cc1
active: [1]; [8] 94% | [1]; at 50.0 µM 87.8% | [2]; [8] 95% | [2]; at 50.0 µM 91.4% | [3]; [8] 96% | [3]; at 50.0 µM 91.3% | [4]; [8] 96% | [4]; at 50.0 µM 89.5% | [5]; [8] 96% | [5]; at 50.0 µM 88.9% | [6]; [7] 72% | [6]; [8] 95% | [6]; at 50.0 µM 86.7%
inactive: [1]; [7] 62% | [2]; [7] 47% | [3]; [7] 59% | [4]; [7] 29% | [5]; [7] 53%

[Cl][Sn]1([c]2ccccc2)[O]CCNCC[O]1
inactive: [1]; [7] 22% | [2]; [7] 9% | [3]; [7] 12% | [4]; [7] 6% | [5]; [7] 9% | [6]; [7] 19%
active: [1]; [8] 97% | [1]; at 50.0 µM 88.1% | [2]; [8] 99% | [2]; at 50.0 µM 91.2% | [3]; [8] 99% | [3]; at 50.0 µM 90.8% | [4]; [8] 97% | [4]; at 50.0 µM 91.8% | [5]; [8] 98% | [5]; at 50.0 µM 90% | [6]; [8] 97% | [6]; at 50.0 µM 91.8%

CCCCCCCCCCCCCCCCCC(=O)[O][Hg][c]1ccccc1
active: [1]; [8] 96% | [1]; at 50.0 µM 90.7% | [2]; [8] 98% | [2]; at 50.0 µM 91.5% | [3]; [7] 100% | [3]; [8] 99% | [3]; at 50.0 µM 94% | [4]; [7] 99% | [4]; [8] 100% | [4]; at 50.0 µM 92.3% | [5]; [7] 99% | [5]; [8] 100% | [5]; at 50.0 µM 90% | [6]; [8] 100% | [6]; at 50.0 µM 90.2%
inactive: [1]; [7] 33% | [2]; [7] 43% | [6]; [7] 34%

CC(=O)[CH-]C(=O)c1ccccc1.CC(=O)[CH-]C(=O)c1ccccc1.C[C@]12CCC(=O)C=C1CC[C@@H]1C2CC[C@@]2(C)C1CC[C@@H]2[O-].C[C@]12CCC(=O)C=C1CC[C@@H]1C2CC[C@@]2(C)C1CC[C@@H]2[O-].Cl.[Ti+4] (stereo not given in full)
inactive: [1]; [7] 41% | [2]; [7] 35% | [3]; [7] 39% | [4]; [7] 26% | [4]; [8] 48% | [4]; at 50.0 µM 50.9% | [5]; [7] 37% | [6]; [7] 47%
active: [1]; [8] 78% | [1]; at 50.0 µM 76.8% | [2]; [8] 84% | [2]; at 50.0 µM 70.8% | [3]; [8] 85% | [3]; at 50.0 µM 78.8% | [5]; [8] 86% | [5]; at 50.0 µM 76.5% | [6]; [8] 84% | [6]; at 50.0 µM 73.2%

Oc1c(Cl)cc(Cl)cc1Cl
inactive: [1]; [7] -1% | [2]; [7] -6% | [2]; [8] 67% | [3]; [7] -1% | [3]; [8] 64% | [4]; [7] -8% | [4]; [8] 55% | [4]; at 50.0 µM 54.9% | [5]; [7] -13% | [6]; [7] -5%
active: [1]; [8] 94% | [1]; at 50.0 µM 86.5% | [2]; at 50.0 µM 78% | [3]; at 50.0 µM 94.8% | [5]; [8] 90% | [5]; at 50.0 µM 78.5% | [6]; [8] 94% | [6]; at 50.0 µM 95.8%

O=C(CCl)c1ccc(O)cc1
inactive: [1]; [7] 16% | [2]; [7] 21% | [3]; [7] 31% | [4]; [7] 7% | [5]; [7] 20% | [6]; [7] 22%
active: [1]; [8] 96% | [1]; at 50.0 µM 91.5% | [2]; [8] 98% | [2]; at 50.0 µM 98.2% | [3]; [8] 97% | [3]; at 50.0 µM 97.3% | [4]; [8] 97% | [4]; at 50.0 µM 89.2% | [5]; [8] 98% | [5]; at 50.0 µM 96% | [6]; [8] 98% | [6]; at 50.0 µM 97.8%

COc1cc2c3c(c1)-c1c(ccc(OC)c1OC)CC3N(CCCl)CC2 (stereo not given)
active: [1]; [8] 92% | [1]; at 50.0 µM 87% | [3]; [8] 71% | [3]; at 50.0 µM 77.2% | [4]; [8] 77% | [5]; [8] 75% | [6]; [8] 78% | [6]; at 50.0 µM 86.7%
inactive: [1]; [7] 15% | [2]; [7] 11% | [2]; [8] 69% | [2]; at 50.0 µM 38.9% | [3]; [7] 7% | [4]; [7] 7% | [4]; at 50.0 µM 31.8% | [5]; [7] 13% | [5]; at 50.0 µM 28.9% | [6]; [7] 12%
